# Results filed as inconclusive are left out. Calls of active or inactive are those of the source. How the source made its calls, unless noted: active means hit-call score of the fitted dose curve at least 0.9, where 1 is the maximum; inconclusive means response in the unintended direction; inactive means score below 0.9.
# Tests used:
# [1] = Tanguay_ZF_120hpf_CFIN_legacy: (Legacy) Oregon State University Tanguay Lab 120 Hour Post-fertilization zebrafish Assay for Caudal Fin Malformation (AID 2283649)
# Summary of the method: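 Dechorionated Tropical 5D wild-type embryos, one per well from 6 hpf, static exposure to 120 hpf at 28C in 0.64% DMSO. Caudal fin malformation scored by brightfield as present/absent; not scored in dead embryos.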
# [2] = Tanguay_ZF_120hpf_PIG_legacy: (Legacy) Oregon State University Tanguay Lab 120 Hour Post-fertilization zebrafish Assay for Pigmentation Malformation (AID 2283650)
# Summary of the method: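 Tropical 5D wild-type zebrafish embryos, dechorionated with pronase at 4 hpf, were exposed singly from 6 hpf to 120 hpf statically at 28C in sealed, dark plates with 0.64% DMSO; pigmentation scored present/absent by brightfield microscopy, fitted against DMSO.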
# [3] = Tanguay_ZF_120hpf_CIRC_legacy: (Legacy) Oregon State University Tanguay Lab 120 Hour Post-fertilization zebrafish Assay for Circulatory Malformation (AID 2283651)
# Summary of the method: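 Using wild-type Tropical 5D zebrafish, we exposed dechorionated embryos from 6 to 120 hpf in embryo medium with 0.64% DMSO. Circulatory defects were scored as present or absent; 5uM trimethyltin chloride served as positive control.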
# [4] = Tanguay_ZF_120hpf_TRUN_legacy: (Legacy) Oregon State University Tanguay Lab 120 Hour Post-fertilization zebrafish Assay for Truncated Body (AID 2283655)
# Summary of the method: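 Dechorionated Tropical 5D wild-type embryos placed singly from 6 hpf and statically exposed to 120 hpf at 28C, final DMSO 0.64%. Truncated body scored as present/absent by brightfield; not scored in dead embryos.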
# [5] = Tanguay_ZF_120hpf_SWIM_legacy: (Legacy) Oregon State University Tanguay Lab 120 Hour Post-fertilization zebrafish Assay for Swim Bladder Malformation (AID 2283654);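 further: swim bladder malformation in each larva scored yes or no under brightfield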
# Summary of the method: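 Dechorionated Tropical 5D wild-type embryos, placed singly from 6 hpf, were statically exposed at 28C to 120 hpf with 0.64% DMSO final; swim bladder malformation was scored present/absent by brightfield microscopy, gain of signal relative to DMSO controls.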
# [6] = Tanguay_ZF_120hpf_NC_legacy: (Legacy) Oregon State University Tanguay Lab 120 Hour Post-fertilization zebrafish Assay for Notochord and Tail Malformation (AID 2283656)
# Summary of the method: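 Dechorionated 5D zebrafish, 1/well from 6 hpf; static exposure to 120 hpf, 28C, sealed, dark; final DMSO 0.64% v/v. NC scored binary (present/absent); dead embryos not scored. Fit vs DMSO baseline, gain direction.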
# [7] = read-out: solute carrier (SLC22A6), SLC22A6 (gene 9356); assay: LTEA_HepaRG_SLC22A6: Life Technologies and Expression Analysis (LTEA) Assay for solute carrier (SLC22A6) using HepaRG (AID 2283653; active means hit-call score of the fitted dose curve at least 0.9, where 1 is the maximum; inactive means score below 0.9); conditions: mRNA level, 48 h; actives raise or lower the signal
# Summary of the method: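 Differentiated HepaRG cells exposed 48 h in serum-free induction medium to 8 half-log concentrations, top 100 uM, in 0.5% DMSO; SLC22A6 mRNA by Fluidigm qRT-PCR normalized to ACTB, GAPDH, POLR2A, fitted bidirectionally versus DMSO.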
# [8] = read-out: solute carrier (SLC10A1), SLC10A1 (gene 6554); assay: LTEA_HepaRG_SLC10A1: Life Technologies and Expression Analysis (LTEA) Assay for solute carrier (SLC10A1) using HepaRG (AID 2283657; active means hit-call score of the fitted dose curve at least 0.9, where 1 is the maximum; inactive means score below 0.9); conditions: mRNA level, 48 h; actives raise or lower the signal
# Summary of the method: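 Differentiated HepaRG cells were plated 48 h, then exposed in serum-free induction medium for 48 h to 8 concentrations (top 100 uM, half-log steps, 0.5% DMSO). SLC10A1 mRNA was quantified by qRT-PCR normalized to ACTB, GAPDH, POLR2A; bidirectional fit versus DMSO.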
# [9] = read-out: matrix metalloproteinase-1 (MMP1), MMP1 (gene 4312); assay: LTEA_HepaRG_MMP1: Life Technologies and Expression Analysis (LTEA) Assay for matrix metalloproteinase-1 (MMP1) using HepaRG (AID 2283658; active means hit-call score of the fitted dose curve at least 0.9, where 1 is the maximum; inactive means score below 0.9); conditions: mRNA level, 48 h; actives raise or lower the signal
# Summary of the method: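 Differentiated human HepaRG cells, 48 h post-plating in serum-free induction medium, were exposed 48 h to eight half-log concentrations topping at 100 uM in 0.5% DMSO, duplicate. MMP1 mRNA measured by Fluidigm TaqMan qRT-PCR, normalized to ACTB, GAPDH, POLR2A; bidirectional fits versus DMSO.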
# [10] = read-out: kallikrein-3 (KLK3), KLK3 (gene 354); assay: LTEA_HepaRG_KLK3: Life Technologies and Expression Analysis (LTEA) Assay for kallikrein-3 (KLK3) using HepaRG (AID 2283652; active means hit-call score of the fitted dose curve at least 0.9, where 1 is the maximum; inactive means score below 0.9); conditions: mRNA level, 48 h; actives raise or lower the signal
# Summary of the method: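 Differentiated human HepaRG cells in serum-free induction medium exposed 48 h in duplicate, eight-point half-log series from 100 uM in 0.5% DMSO. KLK3 mRNA by qRT-PCR, normalised to ACTB, GAPDH, POLR2A; bidirectional fit versus DMSO.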
structure (smiles),measurement,setting,value
CCN(Cc1cccc(S(=O)(=O)O)c1)c1ccc(C(=C2C=CC(=[N+](CC)Cc3cccc(S(=O)(=O)O)c3)C=C2)c2ccccc2S(=O)(=O)[O-])cc1,outcome,[1],inactive
same,outcome,[2],inactive
same,outcome,[3],inactive
same,outcome,[4],inactive
O=c1[nH]sc2ccccc12,outcome,[1],inactive
same,outcome,[2],inactive
same,outcome,[5],inactive
same,outcome,[4],inactive
same,outcome,[6],inactive
CN1C(=O)N(c2ccccc2Br)Cc2cnc(Nc3ccc4c(c3)OCC(CO)O4)nc21 (stereo not drawn),outcome,[1],inactive
same,AC50,[2],49.7 µM (active)
same,outcome,[5],inactive
same,outcome,[4],inactive
CCN(Cc1cccnc1)C(=O)c1cccc(Cl)c1[C@]1(C)C(=O)N(Cc2ccc(OC)cc2OC)c2ccc(Cl)cc21,outcome,[1],inactive
same,outcome,[2],inactive
same,outcome,[5],inactive
same,outcome,[4],inactive
same,outcome,[6],inactive
O=c1c(-c2ccc(O)cc2)coc2cc(O)cc(O)c12,outcome,[1],inactive
same,outcome,[2],inactive
same,outcome,[5],inactive
same,outcome,[4],inactive
same,outcome,[6],inactive
OC12N=C(c3ccccc3)SC1Cc1cc(Cl)ccc12 (stereo not drawn),AC50,[1],48.1 µM (active)
same,AC50,[2],44.5 µM (active)
same,outcome,[5],inactive
same,AC50,[4],48.2 µM (active)
Cc1occc1C(=O)Nc1ccc(C(=O)N2CCC(F)(F)/C(=C\C(=O)N3CCC(N4CCCCC4)CC3)c3ccccc32)cc1,outcome,[1],inactive
same,outcome,[2],inactive
same,outcome,[7],inactive
same,outcome,[4],inactive
same,outcome,[6],inactive
same,AC50,[8],41.9 µM (active)
same,outcome,[9],inactive
CN(C)C(=O)C1(N2CCCCC2)CCN(CC[C@@]2(c3ccc(Cl)c(Cl)c3)CN(C(=O)c3ccccc3)CCO2)CC1,outcome,[1],inactive
same,outcome,[2],inactive
same,outcome,[5],inactive
same,outcome,[4],inactive
same,outcome,[6],inactive
CC1=CC(=O)/C(=C(/C)O)C(=O)O1,outcome,[1],inactive
same,outcome,[2],inactive
same,outcome,[3],inactive
same,outcome,[4],inactive
same,outcome,[6],inactive
O=C1c2ccccc2C(=O)N1CCc1noc(-c2ccc(CN3CCCCCC3)s2)n1,outcome,[1],inactive
same,outcome,[2],inactive
same,outcome,[10],inactive
same,outcome,[7],inactive
same,outcome,[5],inactive
same,outcome,[4],inactive
same,outcome,[6],inactive
same,AC50,[8],11.1 µM (active)
same,outcome,[9],inactive
C[C@]12CC[C@@H]3c4ccc(O)cc4CC[C@H]3[C@@H]1CC[C@H]2O,outcome,[1],inactive
same,outcome,[2],inactive
same,outcome,[7],inactive
same,outcome,[5],inactive
same,outcome,[4],inactive
same,outcome,[6],inactive
same,AC50,[8],72.6 µM (active)
same,outcome,[9],inactive
CN1C(=O)CC[C@H]1c1cccnc1,outcome,[1],inactive
same,outcome,[2],inactive
same,outcome,[3],inactive
same,outcome,[5],inactive
same,outcome,[4],inactive
same,outcome,[6],inactive
O=C1O[C@H]([C@@H](O)CO)C(O)=C1O,outcome,[1],inactive
same,outcome,[2],inactive
same,outcome,[3],inactive
same,outcome,[4],inactive
same,outcome,[6],inactive
C[C@]12CC[C@@H]3c4ccc(O)cc4CC[C@H]3[C@@H]1CCC2=O,outcome,[1],inactive
same,outcome,[2],inactive
same,outcome,[5],inactive
same,outcome,[4],inactive
same,outcome,[6],inactive
Oc1ccc2ccccc2c1,AC50,[1],10.4 µM (active)
same,AC50,[2],12.9 µM (active)
same,outcome,[5],inactive
same,AC50,[4],50.2 µM (active)
same,outcome,[6],inactive
c1ccc(C[n+]2cccc3ccccc32)cc1,outcome,[1],inactive
same,outcome,[2],inactive
same,outcome,[3],inactive
same,outcome,[4],inactive
same,outcome,[6],inactive
CCCCCCCCCCCCO,outcome,[1],inactive
same,outcome,[2],inactive
same,outcome,[7],inactive
same,outcome,[5],inactive
same,outcome,[4],inactive
same,outcome,[6],inactive
same,outcome,[8],inactive
same,outcome,[9],inactive
NC(=O)c1nc(-c2cccc(-c3cc(F)ccc3OCC(F)(F)C(F)(F)F)c2)n[nH]1,outcome,[1],inactive
same,AC50,[2],26.7 µM (active)
same,AC50,[3],27.3 µM (active)
same,AC50,[5],26.4 µM (active)
same,AC50,[4],27 µM (active)
same,outcome,[6],inactive
CCCCCCCCOC(=O)c1cc(O)c(O)c(O)c1,outcome,[1],inactive
same,outcome,[2],inactive
same,outcome,[3],inactive
same,outcome,[5],inactive
same,outcome,[4],inactive
same,outcome,[6],inactive
NCc1cccc(C2CCN(C(=O)c3ccc(C#Cc4ccccc4F)o3)CC2)c1,outcome,[1],inactive
same,outcome,[2],inactive
same,outcome,[5],inactive
same,outcome,[4],inactive
same,outcome,[6],inactive
CC[C@@H]1C[C@H](N(Cc2cc(C(F)(F)F)cc(C(F)(F)F)c2)C(C)=O)c2cc(C(F)(F)F)ccc2N1C(=O)OC(C)C,outcome,[1],inactive
same,outcome,[2],inactive
same,outcome,[3],inactive
same,outcome,[5],inactive
Clc1cc(Cl)c2c(c1)N=C1CCCCCN1C2,outcome,[1],inactive
same,outcome,[2],inactive
same,outcome,[3],inactive
same,outcome,[5],inactive
same,outcome,[6],inactive
CC(C)(c1cc(Br)c(O)c(Br)c1)c1cc(Br)c(O)c(Br)c1,outcome,[1],inactive
same,outcome,[2],inactive
same,outcome,[3],inactive
same,outcome,[4],inactive
same,outcome,[6],inactive
O=C1CCC(C2CCCCC2)CC1,outcome,[1],inactive
same,outcome,[2],inactive
same,outcome,[5],inactive
same,outcome,[4],inactive
same,outcome,[6],inactive
CCCCOC(=O)c1ccc(O)cc1,AC50,[1],50.2 µM (active)
same,AC50,[2],36.9 µM (active)
same,AC50,[3],40.3 µM (active)
same,AC50,[5],46 µM (active)
same,AC50,[4],21 µM (active)
same,outcome,[6],inactive
CCCCCCCCCCCO,outcome,[1],inactive
same,outcome,[2],inactive
same,outcome,[5],inactive
same,outcome,[4],inactive
CC(O)CC(C)(C)O (stereo not drawn),outcome,[1],inactive
same,outcome,[2],inactive
same,outcome,[3],inactive
same,outcome,[5],inactive
same,outcome,[4],inactive
same,outcome,[6],inactive
CC1(C)NC(=O)N(c2ccc([N+](=O)[O-])c(C(F)(F)F)c2)C1=O,outcome,[1],inactive
same,outcome,[2],inactive
same,outcome,[3],inactive
same,outcome,[5],inactive
same,outcome,[4],inactive
same,outcome,[6],inactive

# — PubChem BioAssay (EPA / NIEHS)
